For 72 compounds, viability results are on record in PubChem BioAssay AID827 (SRMLSC, 2007).

The whole screen tested about 140,000 compounds, of which about 1,700 (1.2%) were called active. For the sample, actives were picked, then their nearest neighbours and some compounds at random. Unmarked numbers belong to inactive results.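 How the source made its calls: active means viability at or below a set limit, 4 SD under the median of all tested compounds (cut at about 3.7% in these data); inactive means the rest.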

The nature of the experiment: growth suppression of PTEN-null HCT116, primary screen, cell-based, CellTiter-Glo (AID 827).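 Further: PTEN knockout HCT116 line with beta catenin targeted HCT116 as companion control.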 To be noted: 60 h, at 10 µM, hits give low values. (In general: In ATP-based viability assays light output follows the ATP content of the culture.)
As for `C=CCNC(=O)COC(=O)c1ccccc1C(=O)N(C)C1CCCCC1`, the viability (as a rule, a read-out of living cells in per cent, often relative to untreated cells) was 92.8%.

On to `S=c1[nH]nc(-c2cccnc2)n1/N=C/C(Cl)=C\c1ccccc1`, for which the viability was 8.01%.

Take `O=C(NCCN1CCN(Cc2ccccc2)CC1)c1cc2c(=O)[nH]c3ccccc3c2s1`: the viability was 2.62% (active).

As for `Cc1nc2ccccc2cc1O`, the viability was 103%.

As for `O=[N+]([O-])c1ccc(N2CCN(S(=O)(=O)c3ccccc3)CC2)cc1N1CCc2ccccc2C1`, the viability is 89.4%.

As to `Oc1ccc(Cl)cc1/C=N/c1nc2ccccc2[nH]1`, the viability was 93.9%.

On to `Cc1cccc(NC(=O)c2sc(-c3ccccc3)nc2-c2ccc([N+](=O)[O-])cc2)c1`, for which the viability is 73.5%.

Turning to `CCN(CC)CCOc1ccc2c(c1)C(=NNC(=O)c1ccccn1)c1cc(OCCN(CC)CC)ccc1-2`, the viability is 0.61% (active).

Turning to `O=C(Nc1ccccc1F)c1ccccc1-c1ccccc1`, the viability was 87%.

With `O=C(CC(=O)Nc1ccc(Cl)c(Cl)c1)N/N=C/c1ccc(O)cc1`, the viability is 86.7%.

For `O=C(Nc1ccccc1)c1cc2ccccc2[nH]1`, the viability was 66.4%.

Regarding `Cc1ccc(S(=O)(=O)N2CCN(CC(=O)N/N=C/c3cc([N+](=O)[O-])ccc3Cl)CC2)cc1`, the viability is 74.4%.

As for `O=C(O)c1cnn2c(C(F)(F)F)cc(-c3ccccc3)nc12`, the viability was 95.3%.

In the case of `COC(=O)CN1C(=S)N(c2ccccc2)C(=O)C1CC(=O)Nc1ccc(Cl)cc1` (configuration not stated), the viability is 91.3%.

`COCCNc1nc(N)c([N+](=O)[O-])c(NCCO)n1`: the viability is 100%.

As to `COc1cc(NC(=O)COC(=O)CSc2ccc3ccccc3c2)c(C)cc1[N+](=O)[O-]`, the viability was 96.9%.

Turning to `CCOc1cc(N2CCOCC2)c(OCC)cc1NC(=O)COC(=O)[C@H](Cc1c[nH]c2ccccc12)NC(C)=O`, the viability was 93.5%.

As to `CC(=O)c1c(C)[nH]c(C(=O)OCC(=O)Nc2sc3c(c2C#N)CCCC3)c1C`, the viability was 66.9%.

On to `O=C(Cn1c(-c2ccccn2)nc2ccccc21)NCCN1CCOCC1`, for which the viability was 102%.

Turning to `O=C(CSc1nc2ccc([N+](=O)[O-])cc2[nH]1)c1ccc(Cl)cc1`, the viability is 103%.

In the case of `COc1ccccc1NC(=O)CCCc1c[nH]c2ccccc12`, the viability is 92.8%.

Take `CCn1c(=O)cc(SCC(=O)NCCC2=CCCCC2)c2ccccc21`: the viability is 91.3%.

`COc1ccc(C(CCNCc2ccccc2F)c2ccc(F)cc2)cc1` (configuration not stated): the viability is 10.1%.

With `CCC(=O)/C=C1\Sc2ccccc2N1CC`, the viability is 95.3%.

Take `Cc1ccc(S(=O)(=O)N2CCC(C(=O)N[C@@H](C)C(=O)NCc3ccco3)CC2)cc1`: the viability is 102%.

As for `COc1ccc(NC(=O)/C(Cl)=C(/Cl)S(=O)Cc2ccc(C)cc2)cn1` (configuration not stated), the viability is 0.92% (active).

On to `O=C1CCCC2=C1C(c1ccccc1)n1c(s/c(=C/c3cccc(F)c3)c1=O)=N2` (configuration not stated), for which the viability was 80.9%.

For `O=C(COC(=O)[C@H](Cc1ccccc1)NC(=O)c1cccs1)Nc1cc(F)ccc1F`, the viability is 91.4%.

For the compound `O=C1C2C3C=CC(C4CC34)C2C(=O)N1c1nccs1` (configuration not stated), the viability is 101%.

Turning to `Cc1ccc(-n2c(SCC(=O)N/N=C/C=C/c3ccccc3[N+](=O)[O-])nc3ccccc3c2=O)cc1`, the viability is 85.4%.

Take `Cc1c(C2=CCN(S(=O)(=O)c3ccc(Cl)cc3)CC2)c2ccccc2n1C`: the viability is 74%.

As for `CCCCOc1ccc(C(=O)NN2CCN(C)CC2)cc1`, the viability is 102%.

Turning to `CCOC(=O)c1cccnc1NC(=O)c1ccncc1`, the viability is 101%.

For `Cc1cc(C)cc(OCC(=O)Nc2nc3ccc([N+](=O)[O-])cc3s2)c1`, the viability was 103%.

Consider `O=C(Cn1cnc2ccccc21)N/N=C/c1ccco1`, for which the viability was 97.9%.

On to `Cc1nc(CC(=O)NNS(=O)(=O)c2ccc(F)c(Cl)c2)cs1`, for which the viability is 95.8%.

On to `COc1cc(/C=N\NC(=O)CNC(=O)c2cccc([N+](=O)[O-])c2)ccc1O`, for which the viability was 98.5%.

For the compound `O=C(Nc1cccc2ccccc12)N1CCN(Cc2ccc3c(c2)OCO3)CC1`, the viability was 1.32% (active).

`CCCCCC(=O)Nc1ccc(C(=O)N/N=C/c2ccc([N+](=O)[O-])cc2)cc1`: the viability is 1.62% (active).

As to `CCOC(=O)c1ccccc1NS(=O)(=O)c1ccc(OC)cc1`, the viability was 15.6%.

With `CCn1c(SCc2ccc(C)cc2)nnc1-c1nn(-c2ccccc2)ccc1=O`, the viability is 87.8%.

As for `CC(CNc1ccc([N+](=O)[O-])c2cccnc12)Nc1c([N+](=O)[O-])cc(C(F)(F)F)cc1[N+](=O)[O-]` (configuration not stated), the viability was 62.8%.

`CC(C)(C)C(=O)N1CCC[C@@]1(CO)C(=O)O`: the viability is 93.1%.

Regarding `CC(C)Nc1nnc(SCC(=O)c2c[nH]c3ccccc23)s1`, the viability was 87.3%.

Turning to `COc1ccc(OCc2cn3c(C)cc(C)nc3n2)cc1`, the viability was 99.6%.

Turning to `Cc1cccc2cc(CN(Cc3cccs3)C(=S)NCc3ccco3)c(=O)[nH]c12`, the viability was 72.6%.

Take `Cc1cc(OCCCC(=O)NCCN2C(=O)S/C(=C\c3cccnc3)C2=O)ccc1Cl`: the viability is 78.4%.

For `COc1ccc(C(CCN(Cc2ccc(OC)c(OC)c2)C(=O)CCl)c2ccccc2)cc1` (configuration not stated), the viability is 1.54% (active).

For `COc1ccc(N2C(=O)C(CC(=O)Nc3ccc(F)cc3)N(CCc3cccs3)C2=O)cc1` (configuration not stated), the viability was 84.4%.

Take `Cc1ccc2sc(NNC(=O)c3ccc4c(c3)OCCO4)nc2c1C`: the viability is 68.3%.

`CCOc1cc(N2CCOCC2)c(OCC)cc1NC(=O)COc1cccc2cccnc12`: the viability is 3.59% (active).

For `COC(=O)CN1C(C)=Nc2ccc(Br)cc2C1c1ccccc1` (configuration not stated), the viability was 0.62% (active).

Take `Cn1cc(C(=O)NCc2ccccc2F)cn1`: the viability was 102%.

For `CC(=O)OC(C)C[N+](C)(C)C` (configuration not stated), the viability is 98.9%.

Consider `O=C(c1cncc(Br)c1)N1CCN(c2ccc([N+](=O)[O-])cc2)CC1`, for which the viability is 83.7%.

Regarding `OC(CNCC1CCCO1)Cn1c2ccc(Br)cc2c2cc(Br)ccc21` (configuration not stated), the viability is 1.31% (active).

In the case of `O=C(O)C1CC(=O)N(Cc2cccnc2)C1` (configuration not stated), the viability was 100%.

Take `CCCC(O)(CCC)C(=O)NN(C(=O)CCl)c1cccc(C)c1`: the viability was 32.7%.

Take `COc1ccccc1-n1nnnc1S(=O)(=O)Cc1ccc(Cl)cc1`: the viability was 3.39% (active).

Turning to `COc1ccccc1N1N=C(c2cccs2)CC1c1ccccc1` (configuration not stated), the viability is 65%.

For `COc1ccccc1N1CCN(Cc2nnnn2CCc2ccccc2)CC1`, the viability is 104%.

Regarding `Cc1cccc(C)c1NC(=O)C(c1ccccc1)N1CC(=O)Nc2ccccc21` (configuration not stated), the viability is 66%.

`COc1ccc(S(=O)(=O)Nc2ccc(O)c(Sc3nc4ccccc4s3)c2)cc1`: the viability is 78.8%.

For the compound `O=C(O)c1cccc(S(=O)(=O)Nc2ccc(O)cc2Sc2nc3ccccc3s2)c1`, the viability was 94%.

With `Cc1ccc(C)c2[nH]c(=O)c(CCNC(=O)c3cccs3)cc12`, the viability is 85.5%.

With `Cc1[nH]n(-c2ccccc2)c(=O)c1/C=N/NC(=O)c1ccoc1C`, the viability is 3.19% (active).

On to `CC(=O)NC1=NN(C(C)=O)C(C)(CCS(=O)(=O)c2ccc(Cl)c(Cl)c2)S1` (configuration not stated), for which the viability is 94.7%.

For `Cc1nc(-c2ccccc2)sc1C(=O)/C=C/c1ccccc1`, the viability was 6.16%.

In the case of `CC1CCN(c2ccc(C(=O)NCc3ccc4c(c3)OCO4)cc2[N+](=O)[O-])CC1`, the viability is 85.2%.

As to `O=C1OC(c2ccc(Cl)cc2)=N/C1=C\c1cccnc1`, the viability is 90.6%.

Regarding `COc1ccccc1/C=N\Nc1cc(C)nc(-n2nc(C)cc2C)n1`, the viability is 2.6% (active).

For the compound `CN1CCN(CCCNC(=O)c2cc3c(=O)oc4ccccc4c3s2)CC1`, the viability is 109%.
